PERK inh – block of dimerizer-induced PERK translation repression, primary screen, PERK inhibitor project, CHO PERK-DD cells, SEAP luminescence, HTS. Eukaryotic translation initiation factor 2-alpha kinase 3 (Homo sapiens), Q9NZJ5. CHO PERK-DD fusion, SEAP luminescence translation reporter. inhibition, % at 5.6 µM. actives 0.17% (n = 220,000). AID 1416, 2008;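 active = inhibition above the mean inhibition of all tested compounds plus 3 SD, set separately per screening campaign, cut at about 2.9% in these data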;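 note: PERK kinase domain activated by AP20187 dimerizer at 100 nM; 0% = DMSO with dimerizer and 100% = rapamycin at 8.4 µM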
eIF4E 4G PPI – eIF4E–eIF4G protein interaction inhibitors, primary screen, biochemical, uHTS, TR-FRET, eIF4GI fragment; Eukaryotic translation initiation factor 4E (Mus musculus) + Eukaryotic translation …; actives 0.37% (n = 220,000); TR-FRET eIF4E-eIF4GI(517-606) binding, 2 h; inhibition, % at 21.7 µM;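 active = inhibition above about 30%, limit read from the data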;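 note: 0% = full FRET control wells and 100% = background wells lacking eIF4GI fragment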
eIF4H inh – human eIF4H binding inhibitors, primary screen, translation initiation inhibitor project, biochemical, uHTS, fluorescence polarization; eIF4H fluorescence polarization binding assay; inhibition, % at 35 µM; actives 0.94% (n = 290,000); AID 2012, 2009;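 note: calls also rest on retests at 20 µM and on dose response follow-up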
PABP FP inh – PABP poly(A) RNA binding inhibitors, primary screen, biochemical, fluorescence polarization, uHTS. AID 2014, 2009. actives 1% (n = 290,000). Polyadenylate-binding protein 1 (Homo sapiens), P11940. inhibition, % at 35 µM;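 note: calls also rest on retests at 20 µM and on dose response follow-up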
MLLE-PAM2 inh – inhibitors of PABP1 MLLE–PAM2 peptide binding, primary screen, biochemical, fluorescence polarization, FITC-PAM2, GST-MLLE. Polyadenylate-binding protein 1 (Homo sapiens), P11940. inhibition, % at 20 µM. actives 0.36% (n = 360,000); in the data active = inhibition above about 35%, passing the limit was not always enough;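 note: plate controls were DMSO wells with GST-MLLE for no effect and wells lacking GST-MLLE protein for full effect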
* marks the source's active call; other numbers are inactive results; ? = inconclusive; / = no result shown; + = active, no number. This is a sample that favours compounds with a hit; in the whole collection about 1.6% have one here. Unless noted, the rule behind the calls is not given here.

SMILES	PERK inh	eIF4E 4G PPI	eIF4H inh	PABP FP inh	MLLE-PAM2 inh
CCOC(=O)CC(=O)CSc1nc(N)c(C#N)c(-c2ccc(F)cc2)c1C#N	-0.4	-2.6	62.3*	64.0*	-3.2
Cc1cccc(-n2nnnc2SCC(=O)c2cc(C)n(CC3CCCO3)c2C)c1 (stereo unspecified)	-0.4	-22.4	52.6*	55.0*	-97.9
CCCn1c(CCC(=O)O)ccc1-c1ccc(OC)cc1	0.3	3.9	53.0*	61.7*	-24.9
COc1ccc(CCn2c(=O)[nH]c3cc(C(=O)NCCc4ccccc4)ccc3c2=O)cc1OC	3.0*	-15.9	2.5	-8.8	/
CCCCn1c(O)c(/C=C/C=C/C=Nc2ccccc2)sc1=S	0.1	-4.5	54.1*	4.4	-68.3
Cc1c(OC(C)C(=O)NC(Cc2c[nH]c3ccc(O)cc23)C(=O)O)ccc2c1oc(=O)c1ccccc12 (stereo unspecified)	/	/	81.2*	64.4*	6.9
CCOc1ccc2nc(NCCNC(=O)Nc3ccccc3)c(C#N)cc2c1	-0.5	-7.7	7.4	46.3	7.3
Cc1ccccc1NC(=O)c1c(C)[nH]c(=S)c(C#N)c1-c1ccc(Cl)cc1	0.4	-2.4	2.1	7.8	5.2
Cc1ccccc1CCNC(=O)c1cc(C2CC2)nc2c1cnn2C(C)C	/	/	/	/	6.0
O=C(Nc1ccc(N2CCOCC2)nc1)c1ccc(F)cc1	0.9	8.0	40.3*	65.2	3.1
CC1=C(C(=O)O)N2C(=O)C(NC(=O)c3ccn(C)n3)C2SC1 (stereo unspecified)	0.8	0.5	0.4	-4.9	48.5*
CN(c1ccc(OCC(=O)OCC(=O)Nc2ccc(Br)cc2)cc1)S(=O)(=O)c1cccs1	1.4	5.3	-8.8	41.1	-11.8
Cc1cccn2c(=O)c3cc(C(N)=S)c(=N)n(CCCN4CCOCC4)c3nc12	1.2	3.2	74.8*	+	19.4
CCN(C(=O)CCS(=O)(=O)c1cc2c(cc1Cl)NC(=O)CO2)c1ccccc1	/	/	-1.1	2.0	8.7
O=S(=O)(O)c1cc(O)c2cc(Nc3ccccc3)ccc2c1	/	/	/	/	46.4*
N#Cc1ccccc1OCCN1C(=O)c2ccccc2C1=O	0.1	4.4	-12.2	3.9	5.4
COc1cc(-c2cc(-c3ccc(O)cc3)nc(N)c2C#N)ccc1O	0.5	-2.5	-3.4	6.6	-1.6
Cc1ccc(C(=O)CSc2nc3ccccc3c(=O)[nH]2)cc1	-0.6	-1.7	3.6	-1.9	5.0
Cc1ccn(C)c(=N)c1	0.5	-0.9	+	66.9*	-89.4
O=C(OCc1ccc2c(c1)OCO2)c1cccc(S(=O)(=O)N2CCCCC2)c1	-1.6	-0.2	2.9	-7.0	3.8
CCn1cnc2c1c(=O)n(CC(=O)NCc1ccccc1)c(=O)n2Cc1ccccc1	0.0	-0.1	0.8	-5.0	-0.7
C=CCc1cccc(CNc2nc3ccccc3n2C(C)C)c1O	-0.9	5.4	4.2	-1.4	-3.1
CCOC(=O)c1sc(NC(=S)NC(=O)c2ccco2)nc1C	1.1	2.1	4.2	-5.8	41.3*
Cc1nc(Oc2ccccc2)c2ccsc2n1	1.0	-2.1	74.7*	+	7.2
CC(=O)[C@H]1[C@H](CCc2ccccc2)NC(=O)N(Cc2ccccc2)[C@@H]1C	/	-7.3	-0.4	7.1	-1.1
SMILES	PERK inh	eIF4E 4G PPI	eIF4H inh	PABP FP inh	MLLE-PAM2 inh
O=C(CCNC(=O)c1ccc([N+](=O)[O-])cc1)Nc1cccc(S(=O)(=O)N2CCOCC2)c1	/	/	/	/	-0.2
c1cnc2ccc3ncccc3c2c1	2.3	-1.4	10.9	16.2	-12.6
Cn1c(=O)c2c(ncn2CC(=O)N/N=C/C=C/c2ccco2)n(C)c1=O	2.2	3.8	99.1*	101.8*	-1.3
COC/C=C/C1=CC2=CC(=O)C(C)(OC(=O)c3cnc4ccccc4n3)C(=O)C2=CN1Cc1ccccc1 (stereo unspecified)	/	3.5	59.0*	38.8	0.9
COC/C=C/C1=CC2=CC(=O)C(C)(OC(=O)c3cnc4ccccc4n3)C(=O)C2=CN1CC(C)C (stereo unspecified)	/	/	/	/	10.8
Nc1ccc2ncccc2c1N	/	/	87.4*	0.7*	10.7
Cc1ccc(N2C(=O)[C@@H]3[C@H](C2=O)C2c4ccccc4C=CN2[C@@H]3C(=O)c2ccco2)cc1 (stereo partly specified)	0.0	1.2	30.8	23.0	36.8*

High-throughput results: PubChem, several laboratories
